Common to all, as to assay: NCI-60 one-dose screen, 48 h (100 = growth as untreated, 0 = no growth, -100 = all killed)
Common to all, as to details: 10 µM unless noted

Assay [1] concerns NCI-H23 lung.
Assay [2] has as its system NCI-H226 lung.
The test system of assay [3] is NCI-H322M lung.
Assay [4] relates to NCI-H460 lung.
Assay [5] concerns HOP-92 NSCLC.
The subject of assay [6] is NCI-H522 lung.
The subject of assay [7] is A549/ATCC NSCLC.
Assay [8] has as its system 786-0 renal.
Assay [9] relates to COLO 205 colon.
Assay [10] deals with HOP-62 NSCLC.

Compounds without any hit were thinned out: in the full panel of roughly 83,000, 20% have a hit.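 In brief: 96-well plates, 48 h treatment, single concentration, percent growth endpoint.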 Unmarked numbers belong to inactive results. Active and inactive are the calls of the source. How the source made its calls: active means growth percent below 10; inactive means the rest.

In the case of `O=C(c1cc(-c2ccc(Cl)cc2)nc2ccccc12)N1N=C(c2ccccc2)CC1c1cc(-c2ccccc2)nn1-c1ccccc1` (stereo unspecified), the growth in assay [1] was 72.5%; in [2], 84.1%; in assay [3], 59.8%; in [4], 48.6%; in assay [5], 85%; in [6], 80.8%. For the same compound, the growth in assay [7] is 80%; in [8], 90%; in assay [9], 84.9%.
On to `O=C1c2ccccc2OC=C(c2ccccc2)N1CCCCNc1ccc(F)cc1`, for which the growth in assay [1] is 90.1%; in assay [2] it was 87.5%; in assay [3], 90.3%; in assay [4], 97.9%; in assay [5] it was 21.8%; in assay [6] it was 69.5%. Also, the growth was 68.9% in [7], 68.2% in assay [8] and 67.6% in [9].
Take `O=C(Nc1ccc(-n2ccc3c(NC(=O)c4ccccc4)ncnc32)cc1)c1ccc(Cl)c(C(F)(F)F)c1`: the growth is 56.5% in assay [1]; 32.3% in assay [2]; 44.1% in [3]; -30.5% (active) in assay [4]; 89.4% in [5]; 11.3% in assay [6]. For the same compound, the growth is -40.8% (active) in assay [7], 54.9% in assay [8] and 33.3% in [9].
With `COc1ccc(OC)c(NCC(=O)n2nc(/C=C\c3ccc(O)c(OC)c3)cc2/C=C\c2ccc(O)c(OC)c2)c1`, the growth in assay [1] was 19.1%; in assay [2], 29%; in [3] it was 29.5%; in assay [4], 8.27% (active); in assay [5] it was 34.5%; in assay [6] it was -19.3% (active). Besides, the values for the growth in assay [7], in assay [8] and in assay [9] were 21.4%, -7.3% (active) and -46.8% (active), respectively.
`COC(=O)c1ccc2c(c1)Oc1ccc(Cl)cc1-c1cc(C)nn1-2`: the growth in [1] was 78.1%; in assay [2], 37.4%; in [3], 81.9%; in [4] it was 14%; in assay [5], 61.1%; in assay [6], 82.3%. Besides, the growth is 40.5% in assay [7], 69.5% in assay [8] and 69.6% in assay [9].
As for `Nc1ncc(-c2ccc3ncnc(Nc4cncc(Cl)c4)c3c2)cn1`, the growth in [1] was 65.1%; in assay [2], 55.2%; in assay [3] it was 29.8%; in [4], 67.8%; in assay [5] it was -0.664% (active); in [6] it was 55.5%. Moreover, the growth in assay [7] is 65.4%; in assay [8], 65.8%; in assay [9], 75.6%.
For the compound `C=C1C(=O)O[C@H]2[C@H]1CC/C(C(=O)NCCOCCOCC(=O)Nc1ccc(OC)c(C(N)=O)c1O)=C\CC[C@@]1(C)O[C@@H]21`, the growth in [1] was 97.7%; in assay [2], 80.7%; in [3] it was 94.2%; in assay [4], 106%; in assay [5] it was 92.5%; in assay [6], 26.1%. The growth is 84.4% in [7], 94.3% in [8] and 73.7% in assay [9].
Take `CC[C@@]1(O)C(=O)OCc2c1cc1n(c2=O)Cc2c-1nc1ccccc1c2/C=N/OC(C)(C)C`: the growth in [1] is -4.17% (active); in [2], -78.7% (active); in [3], 12.4%; in assay [4], 1.16% (active); in assay [5] it was -11.8% (active); in [6] it was -47.8% (active). The growth was -11% (active) in [7], 2.49% (active) in assay [8] and -26.9% (active) in assay [9].
`Nc1c(C(=O)O)[nH]c(=O)[nH]c1=O`: the growth in [1] is 103%; in assay [2], 93.8%; in assay [3], 102%; in [4], 104%; in assay [5] it was 104%; in assay [6], 84.3%. In addition, the growth is 71.9% in [7], 104% in assay [8] and 115% in assay [9].
`COc1ccccc1NC(=O)COc1ccc(/C=C2/Oc3cc4occc4c(OC)c3C2=O)cc1OC`: the growth in [1] was 97.1%; in assay [2], 101%; in assay [3], 115%; in assay [4], 114%; in assay [5], 99.1%; in assay [6], 86.9%. Also, the growth is 96.6% in [7], 96.1% in assay [8] and 114% in assay [9].
Regarding `Cc1ccccc1C[P+](c1ccccc1)(c1ccccc1)c1ccccc1`, the growth in [1] was 11.6%; in assay [2], 32.9%; in [3], 57.7%; in [4], 21%; in assay [5], -7.58% (active); in [6] it was 0.342% (active). For the same compound, the growth was 29.9% in assay [7], 40.7% in assay [8] and 9.84% (active) in assay [9].
`CCCCn1c(-c2cccc(OC)c2)nc2cc(OC)c(OC)cc2c1=O`: the growth in [1] is 87.3%; in assay [2], 92.8%; in [3], 197%; in assay [10], 45.7%; in assay [4], 115%; in assay [5], 83.1%. Besides, the growth was 92.4% in [6], 11.3% in [7] and 117% in assay [9].
As for `O=C(NCCNc1nccc(-c2c(-c3cccc(O)c3)nc3sccn23)n1)c1ccccc1`, the growth is 82.6% in [1]; 54.5% in [2]; 101% in assay [3]; 42.4% in assay [4]; 58.6% in assay [5]; 72.7% in assay [6]. Further, the growth in assay [7] was 56.3%; in assay [8], 66.5%; in assay [9], 48.5%.
Take `CCCCCCCCN(CCCCCCCC)CC(O)c1cc(-c2ccccc2)nc2ccc(OC)cc12` (stereo unspecified): the growth is 67.1% in assay [1]; 88.1% in [2]; 106% in assay [3]; 98.9% in assay [4]; 70.1% in assay [5]; 77.5% in [6]. Moreover, the growth in assay [7] is 78.6%; in assay [8] it was 82.6%; in assay [9] it was 85.7%.

The record behind these values is PubChem BioAssay (NCI).
